Out of some 5,500 compounds screened, about 2,000 (36%) were called active. Another 18% or so got no clear call; they are omitted. Rule as the data show it: active = normalized growth mostly below about 0.91 (no sharp cut-off); inconclusive = no clear call, values can overlap the other calls; inactive = mostly above about 0.92. The list shows a part of the results.
Assay: chemical genetic growth profiling, strain panel (AID 1159580);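 also: tested at 20 µM; growth read once vehicle control cultures reached saturation at 30 °C; 1 = growth at the plate median or of vehicle wells; lower values mean less growth of the strain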
Conditions: growth OD
[1] = S. cerevisiae deletion strains, locus YBR021W, strain FUR4, stronger effect = lower value
[2] = S. cerevisiae deletion strains, locus YBR229C, strain ROT2, stronger effect = lower value
[3] = S. cerevisiae deletion strains, locus YCL029C, strain bik1, stronger effect = lower value
[4] = S. cerevisiae deletion strains, locus YDL035C, strain GPR1, stronger effect = lower value
[5] = S. cerevisiae deletion strains, locus YDL074C, strain BRE1, stronger effect = lower value
[6] = S. cerevisiae deletion strains, locus YDL101C, strain DUN1, stronger effect = lower value
[7] = S. cerevisiae deletion strains, locus YDL185W, strain tfp1, stronger effect = lower value
[8] = S. cerevisiae deletion strains, locus YDL192W, strain arf1, stronger effect = lower value
[9] = S. cerevisiae deletion strains, locus YDR101C, strain arx1, stronger effect = lower value
[10] = S. cerevisiae deletion strains, locus YDR150W, strain NUM1, stronger effect = lower value
[11] = S. cerevisiae deletion strains, locus YDR162C, strain NBP2, stronger effect = lower value
[12] = S. cerevisiae deletion strains, locus YDR318W, strain mcm21, stronger effect = lower value
[13] = S. cerevisiae deletion strains, locus YDR388W, stronger effect = lower value
[14] = S. cerevisiae deletion strains, locus YDR502C, strain sam2, stronger effect = lower value
[15] = S. cerevisiae deletion strains, locus YEL061C, strain CIN8, stronger effect = lower value
[16] = S. cerevisiae deletion strains, locus YER110C, stronger effect = lower value
[17] = S. cerevisiae deletion strains, locus YER155C, strain BEM2, stronger effect = lower value
[18] = S. cerevisiae deletion strains, locus YER167W, strain BCK2, stronger effect = lower value
[19] = S. cerevisiae deletion strains, locus YGL078C, strain dbp3, stronger effect = lower value
[20] = S. cerevisiae deletion strains, locus YGL086W, strain mad1, stronger effect = lower value
[21] = S. cerevisiae deletion strains, locus YGL248W, strain PDE1, stronger effect = lower value
[22] = S. cerevisiae deletion strains, locus YGR135W, strain pre9, stronger effect = lower value
[23] = S. cerevisiae deletion strains, locus YGR252W, strain gcn5, stronger effect = lower value
[24] = S. cerevisiae deletion strains, locus YHR030C, strain SLT2, stronger effect = lower value
[25] = S. cerevisiae deletion strains, locus YHR079C, strain IRE1 (second series), stronger effect = lower value
[26] = S. cerevisiae deletion strains, locus YHR094C, strain hxt1, stronger effect = lower value
[27] = S. cerevisiae deletion strains, locus YHR129C, strain ARP1, stronger effect = lower value
[28] = S. cerevisiae deletion strains, locus YHR200W, strain rpn10, stronger effect = lower value
[29] = S. cerevisiae deletion strains, locus YIL066C, strain RNR3, stronger effect = lower value
[30] = S. cerevisiae deletion strains, locus YIL073C, strain SPO22, stronger effect = lower value
[31] = S. cerevisiae deletion strains, locus YIL125W, strain kgd1, stronger effect = lower value
[32] = S. cerevisiae deletion strains, locus YIR030C, strain dcg1, stronger effect = lower value
[33] = S. cerevisiae deletion strains, locus YJL095W, strain BCK1, stronger effect = lower value
[34] = S. cerevisiae deletion strains, locus YJL134W, strain LCB3, stronger effect = lower value
[35] = S. cerevisiae deletion strains, locus YJL168C, strain set2, stronger effect = lower value
[36] = S. cerevisiae deletion strains, locus YJL187C, strain SWE1 (second series), stronger effect = lower value
[37] = S. cerevisiae deletion strains, locus YJR043C, strain POL32, stronger effect = lower value
[38] = S. cerevisiae deletion strains, locus YKL009W, strain mrt4, stronger effect = lower value
[39] = S. cerevisiae deletion strains, locus YKL068W, stronger effect = lower value
[40] = S. cerevisiae deletion strains, locus YKL085W, strain MDH1 (second series), stronger effect = lower value
[41] = S. cerevisiae deletion strains, locus YKL085W, strain MDH1, stronger effect = lower value
[42] = S. cerevisiae deletion strains, locus YKL190W, strain CNB1, stronger effect = lower value
[43] = S. cerevisiae deletion strains, locus YKR001C, strain vps1, stronger effect = lower value
[44] = S. cerevisiae deletion strains, locus YLR039C, strain RIC1, stronger effect = lower value
[45] = S. cerevisiae deletion strains, locus YLR058C, strain SHM2, stronger effect = lower value
[46] = S. cerevisiae deletion strains, locus YLR102C, strain apc9, stronger effect = lower value
[47] = S. cerevisiae deletion strains, locus YLR268W, strain sec22, stronger effect = lower value
[48] = S. cerevisiae deletion strains, locus YLR330W, strain CHS5, stronger effect = lower value
[49] = S. cerevisiae deletion strains, locus YLR371W, strain rom2, stronger effect = lower value
[50] = S. cerevisiae deletion strains, locus YLR418C, strain cdc73, stronger effect = lower value
[51] = S. cerevisiae deletion strains, locus YML016C, strain PPZ1, stronger effect = lower value
[52] = S. cerevisiae deletion strains, locus YML032C, strain rad52, stronger effect = lower value
[53] = S. cerevisiae deletion strains, locus YML124C, strain tub3, stronger effect = lower value
[54] = S. cerevisiae deletion strains, locus YMR078C, strain ctf18, stronger effect = lower value
[55] = S. cerevisiae deletion strains, locus YMR223W, strain ubp8, stronger effect = lower value
[56] = S. cerevisiae deletion strains, locus YMR263W, strain SAP30, stronger effect = lower value
[57] = S. cerevisiae deletion strains, locus YMR307W, strain GAS1, stronger effect = lower value
[58] = S. cerevisiae deletion strains, locus YNL067W, strain RPL9B, stronger effect = lower value
[59] = S. cerevisiae deletion strains, locus YNL153C, strain GIM3, stronger effect = lower value
[60] = S. cerevisiae deletion strains, locus YNL233W, strain BNI4, stronger effect = lower value
[61] = S. cerevisiae deletion strains, locus YNL250W, strain rad50, stronger effect = lower value
[62] = S. cerevisiae deletion strains, locus YNL271C, strain bni1, stronger effect = lower value
[63] = S. cerevisiae deletion strains, locus YNL298W, strain CLA4, stronger effect = lower value
[64] = S. cerevisiae deletion strains, locus YNL307C, strain MCK1, stronger effect = lower value
[65] = S. cerevisiae deletion strains, locus YNR052C, strain pop2, stronger effect = lower value
[66] = S. cerevisiae deletion strains, locus YOL012C, strain htz1
[67] = S. cerevisiae deletion strains, locus YOL147C, strain pex11, stronger effect = lower value
[68] = S. cerevisiae deletion strains, locus YOR061W, strain CKA2, stronger effect = lower value
[69] = S. cerevisiae deletion strains, locus YOR069W, strain VPS5, stronger effect = lower value
[70] = S. cerevisiae deletion strains, locus YOR136W, strain idh2, stronger effect = lower value
[71] = S. cerevisiae deletion strains, locus YOR144C, strain elg1, stronger effect = lower value
[72] = S. cerevisiae deletion strains, locus YOR184W, strain ser1, stronger effect = lower value
[73] = S. cerevisiae deletion strains, locus YOR316C, strain cot1, stronger effect = lower value
[74] = S. cerevisiae deletion strains, locus YPR119W, strain clb2, stronger effect = lower value
[75] = S. cerevisiae deletion strains, locus YPR141C, strain kar3, stronger effect = lower value
[76] = S. cerevisiae deletion strains, locus YPR163C, strain tif3, stronger effect = lower value
[77] = S. cerevisiae deletion strains, locus YPR167C, strain met16, stronger effect = lower value
[78] = S. cerevisiae deletion strains, strain wtn01, stronger effect = lower value
[79] = S. cerevisiae strains, strain wild type, stronger effect = lower value

Measured: normalized growth

CC(=O)OCC(=O)[C@@]1(O)CCC2C3CC[C@@H]4C[C@H](OC(C)=O)CC[C@]4(C)C3C(=O)C[C@@]21C (stereo not given in full)
inactive: [1] 0.972 | [2] 0.997 | [3] 1.03 | [4] 0.989 | [5] 0.993 | [6] 1.01 | [7] 1.02 | [8] 1.01 | [9] 1.01 | [10] 0.994 | [11] 0.987 | [12] 1 | [13] 1.01 | [14] 1 | [15] 0.971 | [16] 1.01 | [17] 0.994 | [18] 0.961 | [19] 1 | [20] 1.01 | [21] 1.01 | [22] 1 | [23] 0.991 | [24] 1 | [25] 1.01 | [26] 1.01 | [27] 0.996 | [28] 1.02 | [29] 1 | [30] 1.05 | [31] 1 | [32] 0.999 | [33] 1 | [34] 1 | [35] 1.01 | [36] 0.999 | [37] 0.995 | [38] 0.988 | [39] 1.01 | [40] 1.01 | [41] 1.01 | [42] 0.997 | [43] 1.01 | [44] 1.02 | [45] 0.993 | [46] 1.01 | S. cerevisiae deletion strains, locus YLR262C, strain YPT6, stronger effect = lower value 1.03 | [47] 1.03 | [48] 1 | S. cerevisiae deletion strains, locus YLR342W, strain FKS1 (second series), stronger effect = lower value 1.01 | [49] 1 | [50] 1.01 | [51] 1.01 | [52] 1 | [53] 1.01 | [54] 1.02 | [55] 1.02 | [56] 0.995 | [57] 0.99 | [58] 1 | [59] 1 | [60] 0.995 | [61] 1.02 | [62] 1.01 | [63] 1.01 | [64] 1.02 | S. cerevisiae deletion strains, locus YNL322C, strain KRE1, stronger effect = lower value 0.998 | [65] 1.01 | [66] 1 | [67] 1.01 | [68] 1.01 | [69] 0.996 | [70] 1.02 | [71] 1.02 | [72] 1.01 | [73] 1.01 | [74] 1 | [75] 1.02 | [76] 1.02 | [77] 1.02 | [78] 1.02 | [79] 0.986

CC(=O)O[C@H]1CC[C@]2(C)C3CC[C@@]4(C)C(CC5O[C@@]6(CCC(C)CO6)[C@@H](C)C54)C3CC[C@H]2C1 (stereo not given in full)
inactive: S. cerevisiae deletion strains, locus YAL013W, strain DEP1, stronger effect = lower value 0.995 | [1] 1 | [2] 0.986 | [3] 0.98 | [4] 1.02 | [5] 1.01 | [6] 0.98 | S. cerevisiae deletion strains, locus YDL134C, strain PPH21, stronger effect = lower value 0.988 | [7] 0.972 | [8] 0.987 | [9] 0.983 | [10] 1 | [11] 1.02 | [12] 0.975 | [13] 0.973 | [14] 0.974 | [15] 0.997 | [16] 0.976 | [17] 0.984 | [18] 0.995 | [19] 0.971 | [20] 0.988 | [21] 0.984 | [22] 0.948 | [23] 0.92 | [24] 0.978 | [25] 0.977 | [26] 0.969 | [27] 0.991 | [28] 0.973 | [29] 0.993 | [30] 0.985 | [31] 0.982 | [32] 0.975 | [33] 0.977 | [34] 0.987 | [35] 0.979 | [36] 0.977 | [37] 1.02 | S. cerevisiae deletion strains, locus YJR075W, strain HOC1, stronger effect = lower value 0.983 | [38] 1.04 | [39] 0.979 | [40] 1.01 | [41] 1.01 | [42] 0.999 | [43] 0.971 | [44] 1.07 | [45] 0.989 | [46] 0.979 | [47] 0.987 | [48] 0.986 | [49] 0.991 | [50] 0.976 | [51] 0.989 | [52] 0.977 | [53] 0.994 | [54] 0.969 | [55] 0.969 | [56] 0.991 | [57] 1.09 | [58] 0.983 | [59] 0.977 | [60] 1.01 | [61] 0.965 | [62] 0.982 | [63] 0.971 | [64] 0.982 | [65] 0.953 | S. cerevisiae deletion strains, locus YOL006C, strain TOP1, stronger effect = lower value 1.06 | [66] 1.12 | [67] 0.98 | [68] 1 | [69] 0.98 | [70] 0.968 | [71] 0.972 | [72] 1.02 | [73] 0.977 | [74] 0.968 | [75] 0.974 | [76] 0.977 | [77] 0.979 | [78] 1 | [79] 1.02

From PubChem BioAssay AID1159580 (chemical genetic matrix, 2015)
